Our source for the cell viability, % of control (lower = more cytotoxic) and viability (% of control) values is PubChem BioAssay (NCATS).

SMILES strings stand for the structures.

The first test can be described thus: High-throughput drug toxicity screening in the BPDCN cell line Gen2.2 (AID 1224824).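 Further: cells exposed to compounds for 48 h before reading.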 Conditions: Gen2.2 BPDCN cells; at 45.8 µM (top of the series) unless noted. In short, it runs like this:
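Readout is ATP luminescence from Gen2.2 cells after two days of drug exposure in serum-containing medium at 37 °C. Values express percent activity, with vehicle defining full signal and 9.2 uM bortezomib defining zero.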
As for `CNCC[C@H](Oc1cccc2ccccc12)c1cccs1`, the cell viability, % of control (lower = more cytotoxic) came out at 8.39%.
Same read-out and setting: the value for `NC(=O)c1cccc(N)c1` was 84.2%.
Same read-out and setting: then `N=C(N)c1ccc(OCCCCCOc2ccc(C(=N)N)cc2)cc1`, with 272%; and `CC(C(=O)O)c1ccc2c(c1)CC(=O)c1ccccc1S2` (stereo unspecified), with 113%; and `CC(C)OC(=O)OCOP(=O)(CO[C@H](C)Cn1cnc2c(N)ncnc21)OCOC(=O)OC(C)C`, with 162%.
Consider `CC1(C)[C@H](C(=O)O)N2C(=O)C[C@H]2S1(=O)=O`, for which the cell viability, % of control (lower = more cytotoxic) is 240%.
Same read-out and setting: the value for `CCc1cc(C(N)=S)ccn1` was 139%; that for `C[C@@H]1CN(c2c(F)c(N)c3c(=O)c(C(=O)O)cn(C4CC4)c3c2F)C[C@H](C)N1` was 89.9% [at 23.2 µM].
On the same count and under the same terms, the value for `S=P(N1CC1)(N1CC1)N1CC1` was 92%; that for `CCCCCCNC(=O)n1cc(F)c(=O)[nH]c1=O` was 106%.
Same read-out and setting: then `CCN1CCCC1CNC(=O)c1cc(S(N)(=O)=O)ccc1OC` (stereo unspecified), with 128%; and `CC[C@H](C)C(=O)O[C@H]1C[C@@H](C)C=C2C=C[C@H](C)[C@H](CC[C@@H]3C[C@@H](O)CC(=O)O3)[C@H]21`, with 8.11%; and `COc1ccc(-c2ccc3cc(C(=O)O)ccc3c2)cc1C12CC3CC(CC(C3)C1)C2`, with 521%.
Consider `CCOC(=O)c1ccc(C#Cc2ccc3c(c2)C(C)(C)CCS3)nc1`, for which the cell viability, % of control (lower = more cytotoxic) was 379%.
Consider `CNC1CCCN(c2c(F)cc3c(=O)c(C(=O)O)cn(C4CC4)c3c2OC)C1` (stereo unspecified), for which the cell viability, % of control (lower = more cytotoxic) is 106%.
With `O[C@@H](CNC[C@H](O)[C@H]1CCc2cc(F)ccc2O1)[C@@H]1CCc2cc(F)ccc2O1`, the cell viability, % of control (lower = more cytotoxic) turned out to be 4.81%.
On the same count and under the same terms, then `CN(C)CCc1c[nH]c2ccc(C[C@H]3COC(=O)N3)cc12`, with 88.7%; and `COc1ncnc(NS(=O)(=O)c2ccc(N)cc2)c1OC`, with 106%; and `CO[C@@]12[C@H](COC(N)=O)C3=C(C(=O)C(C)=C(N)C3=O)N1C[C@@H]1N[C@@H]12`, with 2.55%.
Still for that read-out and setting: then `Cc1ncc([N+](=O)[O-])n1CCO`, with 180%; and `CC(C)Cn1cnc2c(N)nc3ccccc3c21`, with 11.8%; and `O=C(O)CSCC(=O)NC1CCSC1=O` (stereo unspecified), with 118%.
Still for that read-out and setting: the value for `Cc1onc(-c2ccccc2Cl)c1C(=O)N[C@@H]1C(=O)N2[C@@H]1SC(C)(C)[C@@H]2C(=O)O` was 168%.
On to `CC1=CC(=O)c2ccccc2C1=O`, for which the cell viability, % of control (lower = more cytotoxic) was 2.97%.
Same read-out and setting: the value for `CC(C)(Sc1cc(C(C)(C)C)c(O)c(C(C)(C)C)c1)Sc1cc(C(C)(C)C)c(O)c(C(C)(C)C)c1` was 48.3%; that for `NS(=O)(=O)c1cc2c(cc1Cl)NC(C(Cl)Cl)NS2(=O)=O` (stereo unspecified) was 43.4%.
Still for that read-out and setting: then `C[C@]12C=CC(=O)C=C1CC[C@@H]1[C@@H]2C(=O)C[C@@]2(C)[C@H]1CC[C@]2(O)C(=O)CO`, with 158% [at 23.2 µM]; and `COc1cc(NCc2ccc3nc(N)nc(N)c3c2C)cc(OC)c1OC`, with 8.74%.
On the same count and under the same terms, then `O=C(NCC1CN(c2ccc(N3CCOCC3=O)cc2)C(=O)O1)c1ccc(Cl)s1` (stereo unspecified), with 29.6%; and `CC(=O)[C@H]1CC[C@H]2[C@@H]3CCC4=CC(=O)CC[C@]4(C)[C@H]3CC[C@]12C`, with 83%.
Turning to `Cc1nnc(NS(=O)(=O)c2ccc(N)cc2)s1`, the cell viability, % of control (lower = more cytotoxic) was found to be 114%.
On the same count and under the same terms, then `C[C@@H](NCCCc1cccc(C(F)(F)F)c1)c1cccc2ccccc12`, with 264%; and `COC(c1ccccc1)(c1ccccc1)[C@H](Oc1nc(C)cc(C)n1)C(=O)O`, with 195%; and `COc1cc(NS(=O)(=O)c2ccc(N)cc2)nc(OC)n1`, with 129%.

The next test in a line: High-throughput drug toxicity screening in the BPDCN cell line Cal-1 (AID 1224825).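 Further: cells exposed to compounds for 48 h.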 Conditions: Cal-1 BPDCN cell viability, qHTS; at 45.8 µM (top of the series) unless noted. In short, it runs like this:
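500 Cal-1 cells/well, RPMI + glutamine + 10% FBS (phenol red-free); cpd added by pin tool; 48 h, 37C, 5% CO2; CTG 15 min RT, lumi read. Normalised: DMSO 100%, bortezomib 9.2 uM 0%.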
Regarding `CNCC[C@H](Oc1cccc2ccccc12)c1cccs1`, the viability (% of control) was 39.6%.
Take `NC(=O)c1cccc(N)c1`: the viability (% of control) came to 109%.
As to `N=C(N)c1ccc(OCCCCCOc2ccc(C(=N)N)cc2)cc1`, the viability (% of control) worked out at 39.6%.
Consider `CC(C(=O)O)c1ccc2c(c1)CC(=O)c1ccccc1S2` (stereo unspecified), for which the viability (% of control) was found to be 19.4%.
On the same count and under the same terms, then `CC(C)OC(=O)OCOP(=O)(CO[C@H](C)Cn1cnc2c(N)ncnc21)OCOC(=O)OC(C)C`, with 42.8%; and `CC1(C)[C@H](C(=O)O)N2C(=O)C[C@H]2S1(=O)=O`, with 103%.
Consider `CCc1cc(C(N)=S)ccn1`, for which the viability (% of control) is 95.1%.
The same measure, in the same setting: then `C[C@@H]1CN(c2c(F)c(N)c3c(=O)c(C(=O)O)cn(C4CC4)c3c2F)C[C@H](C)N1`, with 107% [at 23.2 µM].
Same read-out and setting: the value for `S=P(N1CC1)(N1CC1)N1CC1` was 27.1%; that for `COc1nc(N)nc2c1ncn2[C@@H]1O[C@H](CO)[C@@H](O)[C@@H]1O` was 78%.
On the same count and under the same terms, then `CCCCCCNC(=O)n1cc(F)c(=O)[nH]c1=O`, with 33.8%; and `CCN1CCCC1CNC(=O)c1cc(S(N)(=O)=O)ccc1OC` (stereo unspecified), with 82.8%; and `CC[C@H](C)C(=O)O[C@H]1C[C@@H](C)C=C2C=C[C@H](C)[C@H](CC[C@@H]3C[C@@H](O)CC(=O)O3)[C@H]21`, with 84.4%.
`COc1ccc(-c2ccc3cc(C(=O)O)ccc3c2)cc1C12CC3CC(CC(C3)C1)C2`: the viability (% of control) is 112%.
With `CCOC(=O)c1ccc(C#Cc2ccc3c(c2)C(C)(C)CCS3)nc1`, the viability (% of control) is 47%.
Same read-out and setting: the value for `CC(C)OC(=O)C(C(=O)OC(C)C)=C1SC=CS1` was 94.2%; that for `CNC1CCCN(c2c(F)cc3c(=O)c(C(=O)O)cn(C4CC4)c3c2OC)C1` (stereo unspecified) was 32.3%.
The same measure, in the same setting: the value for `O[C@@H](CNC[C@H](O)[C@H]1CCc2cc(F)ccc2O1)[C@@H]1CCc2cc(F)ccc2O1` was 2.75%; that for `CN(C)CCc1c[nH]c2ccc(C[C@H]3COC(=O)N3)cc12` was 99.9%.
Take `COc1ncnc(NS(=O)(=O)c2ccc(N)cc2)c1OC`: the viability (% of control) came to 96.2%.
With `CO[C@@]12[C@H](COC(N)=O)C3=C(C(=O)C(C)=C(N)C3=O)N1C[C@@H]1N[C@@H]12`, the viability (% of control) came to 2.42%.
For the compound `CO[C@@H]1[C@@H](OC(N)=O)[C@@H](O)[C@H](Oc2ccc3c(O)c(NC(=O)c4ccc(O)c(CC=C(C)C)c4)c(=O)oc3c2C)OC1(C)C`, the viability (% of control) worked out at 44%.
On the same count and under the same terms, the value for `Cc1ncc([N+](=O)[O-])n1CCO` was 76.6%; that for `CC(C)Cn1cnc2c(N)nc3ccccc3c21` was 3.23%; that for `O=C(O)CSCC(=O)NC1CCSC1=O` (stereo unspecified) was 112%.
Consider `Cc1onc(-c2ccccc2Cl)c1C(=O)N[C@@H]1C(=O)N2[C@@H]1SC(C)(C)[C@@H]2C(=O)O`, for which the viability (% of control) stood at 97.4%.
On the same count and under the same terms, the value for `CC1=CC(=O)c2ccccc2C1=O` was 1.39%; that for `CC(C)(Sc1cc(C(C)(C)C)c(O)c(C(C)(C)C)c1)Sc1cc(C(C)(C)C)c(O)c(C(C)(C)C)c1` was 45.2%.
For the compound `NS(=O)(=O)c1cc2c(cc1Cl)NC(C(Cl)Cl)NS2(=O)=O` (stereo unspecified), the viability (% of control) turned out to be 94.1%.
For the compound `C[C@]12C=CC(=O)C=C1CC[C@@H]1[C@@H]2C(=O)C[C@@]2(C)[C@H]1CC[C@]2(O)C(=O)CO`, the viability (% of control) was 86.4% [at 23.2 µM].
With `COc1cc(NCc2ccc3nc(N)nc(N)c3c2C)cc(OC)c1OC`, the viability (% of control) is 3.95%.
In the case of `O=C(NCC1CN(c2ccc(N3CCOCC3=O)cc2)C(=O)O1)c1ccc(Cl)s1` (stereo unspecified), the viability (% of control) was determined as 48.9%.
Still for that read-out and setting: the value for `CC(=O)[C@H]1CC[C@H]2[C@@H]3CCC4=CC(=O)CC[C@]4(C)[C@H]3CC[C@]12C` was 79.9%; that for `Cc1nnc(NS(=O)(=O)c2ccc(N)cc2)s1` was 13.2%.
Same read-out and setting: the value for `C[C@@H](NCCCc1cccc(C(F)(F)F)c1)c1cccc2ccccc12` was 110%; that for `COC(c1ccccc1)(c1ccccc1)[C@H](Oc1nc(C)cc(C)n1)C(=O)O` was 121%; that for `COc1cc(NS(=O)(=O)c2ccc(N)cc2)nc(OC)n1` was 104%.
